A short description of experiment [1]: ATG_GLI_CIS: Attagene CIS-FACTORIAL HepG2 Assay for human Zinc Finger Protein GLI1 (AID 2282945). Conditions: HepG2, Attagene cis-factorial reporter mRNA, GLI element; actives raise or lower the signal. The essentials: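 Bidirectional curve fits relative to DMSO, using reporter mRNA levels from RT-PCR plus capillary electrophoresis. Cells were HepG2 transiently carrying cis-regulated reporter constructs, harvested 24 h after dosing.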

Experiment [2] concerns the target Bile acid receptor (Homo sapiens) (UniProt Q96RI1). Kind of experiment: ATG_IR1_CIS: Attagene CIS-FACTORIAL HepG2 Assay for human Nuclear Receptor Subfamily 1 Group H Member 4 (NR1H4), IR1 submotif (AID 2282946). Conditions: IR1 reporter transcription, actives raise or lower the signal. Summed up: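 HepG2 cells transiently transfected with multiplexed cis-element reporter units read endogenous transcription factor activity. After 24 h compound exposure, reporter mRNA was quantified by RT-PCR, fluorescent labelling, HpaI digestion and capillary electrophoresis; bidirectional fitting versus DMSO baseline.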

The nature of experiment [3]: ATG_GRE_CIS: Attagene CIS-FACTORIAL HepG2 Assay for human Glucocorticoid Response Elements (GRE) (AID 2282947). Conditions: HepG2 GRE cis-reporter, Attagene multiplex mRNA; actives raise or lower the signal. Summed up: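 Multiplexed cis-reporter mRNA induction, HepG2, 24 h post-dose. RT-PCR, FAM-labelled, HpaI-digested amplicons by CE. Bidirectional fit vs DMSO.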
The nature of experiment [4]: ATG_ISRE_CIS: Attagene CIS-FACTORIAL HepG2 Assay for human Interferon Regulatory Factor 1 (IRF1) binding to an Interferon-Stimulated Response Element (ISRE) (AID 2282948). The note with it: HepG2 ISRE cis-reporter (Attagene), mRNA transcription readout; actives raise or lower the signal. Summed up: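 Multiplexed mRNA reporter readout in human liver HepG2 cells: cis-element-driven reporters transfected, compound added for 24 h, transcripts amplified, fluorescently labelled and sized by capillary electrophoresis; curve fitting bidirectional against DMSO.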

Experiment [5] can be described thus: ATG_M_32_CIS: Attagene CIS-FACTORIAL HepG2 Assay for M32 Transcription Factor (Internal Marker) (AID 2282949).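 Further: background control marker of the multiplexed CIS panel rather than a real target.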 The note with it: HepG2 Attagene cis-factorial M32 reporter, mRNA; actives raise or lower the signal. The essentials:
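Using DMSO as baseline, bidirectional curve fits were applied to reporter mRNA signals. These came from transiently transfected HepG2 cells exposed for 24 h, with RNA analysed by RT-PCR, FAM primer extension, HpaI digestion and CE.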

The nature of experiment [6]: ATG_M_06_CIS: Attagene CIS-FACTORIAL HepG2 Assay for M06 Transcription Factor (Internal Marker) (AID 2282950). The note with it: HepG2 Attagene CIS-FACTORIAL M06 internal marker reporter; actives raise or lower the signal. Summed up: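 Read-out is fluorescence of labelled reporter cDNA fragments resolved by capillary electrophoresis after RT-PCR. Cells: HepG2 carrying transfected cis-promoter reporter units, treated 24 h. Gain or loss of signal fitted relative to DMSO.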

Experiment [7] concerns the target Hypoxia-inducible factor 1-alpha (Homo sapiens) (UniProt Q16665). Nature of the experiment: ATG_HIF1a_CIS: Attagene CIS-FACTORIAL HepG2 Assay for human Hypoxia Inducible Factor 1 (HIF1A) (AID 2282951). The note with it: HepG2 Attagene cis-factorial HIF1a reporter transcription; actives raise or lower the signal. The essentials:
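Dosed 24 h, transfected HepG2 cells yielded total RNA whose reporter transcripts were RT-PCR-amplified and sized by capillary electrophoresis using fluorescent labelling; DMSO defined baseline, with gain and loss of signal both fitted.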

In experiment [8] the target is Hepatocyte nuclear factor 6 (Homo sapiens) (UniProt Q9UBC0). Kind of experiment: ATG_HNF6_CIS: Attagene CIS-FACTORIAL HepG2 Assay for human Hepatocyte Nuclear Factor 6 (HNF6) (AID 2282952). The note with it: HepG2 Attagene cis-factorial HNF6 reporter transcription; actives raise or lower the signal. Summed up:
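First, HepG2 cells were transfected with the multiplexed cis reporter library and dosed with chemical for 24 h. Next, RNA was reverse-transcribed, PCR-amplified and fluorescently labelled. Finally, HpaI-digested fragments were read by capillary electrophoresis.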

The target of experiment [9] is Heat shock factor protein 1 (Homo sapiens) (UniProt Q00613). Kind of experiment: ATG_HSE_CIS: Attagene CIS-FACTORIAL HepG2 Assay for human Heat Shock Transcription Factor 1 (HSE) (AID 2282953). The note with it: HepG2 HSE cis-reporter, Attagene RNA transcription; actives raise or lower the signal. The essentials:
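HepG2, transient MRTU transfection, cis-promoter reporters (endogenous TF activity). 24 h compound. RNA → oligo(dT) RT → PCR → 6-FAM primer extension → HpaI cut → CE. Bidirectional fit vs DMSO.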

Experiment [10] can be described thus: ATG_MRE_CIS: Attagene CIS-FACTORIAL HepG2 Assay for human Metal Responsive Element (MRE) (AID 2282954). Conditions: HepG2 MRE cis-reporter transcription, Attagene multiplex; actives raise or lower the signal. The essentials:
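Multiplexed cis-reporter assay in human HepG2 liver cells, 24 h incubation with test chemical. Reporter transcripts measured by RT-PCR and capillary electrophoresis; values from bidirectional curve fitting versus DMSO.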

The source of these data is PubChem BioAssay (EPA / NIEHS).

Calls of active or inactive are those of the source. How the source made its calls: active means hit-call score of the fitted dose curve at least 0.9, where 1 is the maximum; inactive means score below 0.9.

Sequence of Hypoxia-inducible factor 1-alpha (Homo sapiens) (Q16665 whole entry, looked up): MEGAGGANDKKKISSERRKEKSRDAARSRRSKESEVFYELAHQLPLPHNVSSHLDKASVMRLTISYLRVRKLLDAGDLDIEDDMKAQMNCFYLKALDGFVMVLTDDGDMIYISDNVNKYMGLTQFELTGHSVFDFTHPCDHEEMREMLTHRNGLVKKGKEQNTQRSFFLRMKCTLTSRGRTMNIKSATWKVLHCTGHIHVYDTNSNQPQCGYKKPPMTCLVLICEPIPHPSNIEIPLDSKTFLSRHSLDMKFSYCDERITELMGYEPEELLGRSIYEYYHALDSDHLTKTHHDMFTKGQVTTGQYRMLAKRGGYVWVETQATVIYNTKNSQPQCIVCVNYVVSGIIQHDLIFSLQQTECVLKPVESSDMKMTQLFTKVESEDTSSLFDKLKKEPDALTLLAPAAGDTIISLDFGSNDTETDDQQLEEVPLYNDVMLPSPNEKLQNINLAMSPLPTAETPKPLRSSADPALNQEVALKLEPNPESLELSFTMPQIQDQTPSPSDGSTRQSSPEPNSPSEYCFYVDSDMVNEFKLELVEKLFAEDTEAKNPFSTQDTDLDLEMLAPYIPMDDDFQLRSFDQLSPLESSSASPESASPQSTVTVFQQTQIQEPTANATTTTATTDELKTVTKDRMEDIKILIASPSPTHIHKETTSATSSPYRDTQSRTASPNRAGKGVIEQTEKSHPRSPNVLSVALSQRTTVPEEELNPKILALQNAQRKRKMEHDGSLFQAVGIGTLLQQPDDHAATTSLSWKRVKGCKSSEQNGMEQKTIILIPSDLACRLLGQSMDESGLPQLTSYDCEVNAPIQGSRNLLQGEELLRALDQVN
Sequence of Heat shock factor protein 1 (Homo sapiens) (Q00613 whole entry, looked up): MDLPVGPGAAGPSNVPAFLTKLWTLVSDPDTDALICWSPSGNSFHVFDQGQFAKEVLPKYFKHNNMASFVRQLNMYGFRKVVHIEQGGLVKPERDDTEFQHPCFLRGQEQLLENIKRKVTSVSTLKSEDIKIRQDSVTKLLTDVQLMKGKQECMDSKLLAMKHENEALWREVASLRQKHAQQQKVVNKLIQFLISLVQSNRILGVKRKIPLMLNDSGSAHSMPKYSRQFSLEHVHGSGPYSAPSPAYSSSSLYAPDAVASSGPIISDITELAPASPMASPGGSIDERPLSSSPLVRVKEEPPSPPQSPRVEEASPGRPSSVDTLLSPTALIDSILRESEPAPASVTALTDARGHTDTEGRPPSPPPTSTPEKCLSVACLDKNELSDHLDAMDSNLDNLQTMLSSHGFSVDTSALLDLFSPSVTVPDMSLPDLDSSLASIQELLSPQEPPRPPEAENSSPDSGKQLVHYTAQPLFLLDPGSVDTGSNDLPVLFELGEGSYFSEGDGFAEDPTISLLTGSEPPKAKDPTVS
Sequence of Hepatocyte nuclear factor 6 (Homo sapiens) (Q9UBC0 whole entry, looked up, the tested form may be a part): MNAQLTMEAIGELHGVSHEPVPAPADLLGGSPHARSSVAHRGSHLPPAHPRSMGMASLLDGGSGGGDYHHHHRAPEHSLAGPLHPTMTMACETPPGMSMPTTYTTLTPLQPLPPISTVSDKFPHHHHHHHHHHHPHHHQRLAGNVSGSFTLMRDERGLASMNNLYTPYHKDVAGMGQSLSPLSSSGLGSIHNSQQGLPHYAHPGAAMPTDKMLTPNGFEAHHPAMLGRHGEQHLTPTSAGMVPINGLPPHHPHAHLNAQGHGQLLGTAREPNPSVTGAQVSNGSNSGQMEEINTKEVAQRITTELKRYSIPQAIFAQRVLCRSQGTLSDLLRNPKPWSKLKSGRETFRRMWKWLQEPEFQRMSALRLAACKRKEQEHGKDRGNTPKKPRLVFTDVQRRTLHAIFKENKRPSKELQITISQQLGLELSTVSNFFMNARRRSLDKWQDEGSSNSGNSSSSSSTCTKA
Sequence of Bile acid receptor (Homo sapiens) (Q96RI1 whole entry, looked up): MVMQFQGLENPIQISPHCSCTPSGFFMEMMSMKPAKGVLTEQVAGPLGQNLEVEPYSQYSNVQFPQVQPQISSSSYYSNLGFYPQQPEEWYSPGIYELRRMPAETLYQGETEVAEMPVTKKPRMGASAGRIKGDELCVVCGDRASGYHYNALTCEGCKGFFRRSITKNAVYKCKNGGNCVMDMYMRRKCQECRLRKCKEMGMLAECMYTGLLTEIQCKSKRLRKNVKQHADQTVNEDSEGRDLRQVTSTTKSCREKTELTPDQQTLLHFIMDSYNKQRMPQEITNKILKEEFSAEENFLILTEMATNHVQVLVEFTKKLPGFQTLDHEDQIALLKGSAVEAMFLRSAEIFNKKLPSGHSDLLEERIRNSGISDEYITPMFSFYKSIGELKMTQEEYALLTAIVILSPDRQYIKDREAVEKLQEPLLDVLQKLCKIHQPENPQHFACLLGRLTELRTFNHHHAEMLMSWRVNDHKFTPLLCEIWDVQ

On to `CCCCCC/C=C/CCCCCCCC(=O)O`, for which the outcome in experiment [1], in experiment [2], in experiment [3], in experiment [4], in experiment [5] and in experiment [6] was inactive. Also, the compound was classed as inactive in experiment [7], in [8], in [9] and in [10].

Regarding `O=C(O)C(F)(F)C(F)(F)C(F)(F)C(F)(F)C(F)(F)C(F)(F)C(F)F`, the result in [1], in experiment [2], in [3], in experiment [4], in experiment [5] and in experiment [6] was inactive. Moreover, the compound was called inactive in experiment [7], in [8], in experiment [9] and in [10].

`OCCCCl`: the result in [1], in experiment [2], in experiment [3], in experiment [4], in experiment [5] and in experiment [6] was inactive. Also, the outcome in [7], in experiment [8], in experiment [9] and in experiment [10] was inactive.

In the case of `O=C1C=CC(=O)N1c1ccc(Cc2ccc(N3C(=O)C=CC3=O)cc2)cc1`, the result in experiment [1], in [2], in experiment [3], in [4], in experiment [5] and in experiment [6] was inactive. Further, in [10], the compound was classed as inactive. For the same compound, the AC50 is 46.9 µM (active) in [7], 50.7 µM (active) in experiment [8] and 55.2 µM (active) in experiment [9].

As for `O=C(c1ccccc1)c1ccc(Cl)cc1`, the compound was classed as inactive in experiment [1], in experiment [2], in [3], in [4], in experiment [5] and in [6]. The compound was classed as inactive in experiment [7] and in [8]. Besides, the AC50 in experiment [9] was 153 µM (active); in experiment [10], 57.5 µM (active).

Consider `O=C1c2ccccc2C(=O)c2c(Cl)cccc21`, for which the compound was called inactive in [1], in [2], in [3], in experiment [4], in [5] and in [6]. Moreover, the compound was classed as inactive in [7], in [8], in experiment [9] and in experiment [10].

Consider `CC1=CC2C3C=CC(C3)C2C1C` (stereo not drawn), for which the outcome in [1], in experiment [2], in experiment [3], in [4], in experiment [5] and in [6] was inactive. The compound was classed as inactive in experiment [7] and in [9]. Further, the AC50 in experiment [10] is 65.8 µM (active).

On to `O=c1[nH]cccc1O`, for which the compound was classed as inactive in experiment [1], in experiment [2], in experiment [3], in experiment [4], in experiment [5] and in experiment [6]. The call in experiment [7], in experiment [9] and in [10] was inactive.

Turning to `CCCCOC(=O)[C@H](C)O`, the compound was classed as inactive in experiment [1], in experiment [2], in [3], in experiment [4], in experiment [5] and in experiment [6]. The result in [7], in experiment [9] and in experiment [10] was inactive.

For `O=C1C=CC(=O)N1c1ccccc1`, the call in [1], in experiment [2], in experiment [3], in experiment [4], in [5] and in [6] was inactive. Besides, the call in experiment [7], in [9] and in experiment [10] was inactive.

As to `Oc1ccc(C2(c3ccc(O)c(C4CCCCC4)c3)CCCCC2)cc1C1CCCCC1`, the compound was called inactive in experiment [1], in experiment [2], in experiment [5], in experiment [6] and in experiment [7]. The half-maximal activity concentration (AC50) in [3] is 33.4 µM (active); in experiment [4] it was 55.9 µM (active); in experiment [9], 8.18 µM (active); in experiment [10], 11.1 µM (active).

Turning to `CN1CN(C)CN(C)C1`, the outcome in experiment [1], in experiment [2], in experiment [3], in [5], in experiment [6] and in [7] was inactive. Besides, the AC50 in [4] is 74.3 µM (active); in experiment [9] it was 160 µM (active); in experiment [10] it was 182 µM (active).

On to `CC(C)CC=C(C=O)c1ccccc1`, for which the call in experiment [1], in experiment [2], in experiment [3], in [4], in [5] and in experiment [6] was inactive. The outcome in experiment [7], in [8], in [9] and in experiment [10] was inactive.

Regarding `Cc1ccc(O)c(-n2nc3ccccc3n2)c1`, the call in experiment [1], in experiment [2], in experiment [3], in experiment [4], in [5] and in experiment [6] was inactive. The compound was called inactive in [7], in experiment [9] and in [10].

For `O=C(c1ccccc1)c1ccc(O)cc1O`, the call in [1], in [2], in experiment [3], in [4], in experiment [5] and in [6] was inactive. The outcome in experiment [7], in experiment [9] and in experiment [10] was inactive.

For `C=CC(=O)OCC(F)(F)C(F)(F)C(F)(F)COC(=O)C=C`, the compound was classed as inactive in experiment [1], in [2], in [3], in [5], in [6] and in experiment [7]. In experiment [9], the compound was called inactive. The results for the AC50 in experiment [4] and in experiment [10] were 35.9 µM (active) and 33.2 µM (active), respectively.

Regarding `Cc1ccc(S(=O)(=O)C(I)I)cc1`, the AC50 in experiment [1] was 6.16 µM (active); in [2], 42.7 µM (active); in experiment [3], 3.45 µM (active); in experiment [4], 4.8 µM (active); in experiment [8], 33.4 µM (active); in experiment [9] it was 10.4 µM (active). In addition, in [10], the AC50 is 8.81 µM (active). Besides, the call in experiment [5], in experiment [6] and in experiment [7] was inactive.

Turning to `CCC(=O)OC(C)c1ccccc1` (stereo not drawn), the compound was called inactive in [1], in experiment [2], in experiment [3], in experiment [4], in experiment [5] and in experiment [6]. Further, the result in experiment [7], in experiment [9] and in experiment [10] was inactive.

As for `C[Si](Cl)(Cl)CCC(F)(F)C(F)(F)C(F)(F)C(F)(F)C(F)(F)C(F)(F)F`, the compound was called inactive in experiment [1], in [2], in [3], in experiment [4], in [5] and in [6]. Moreover, the result in [7], in experiment [9] and in experiment [10] was inactive.

In the case of `F[Si-2](F)(F)(F)(F)F`, the outcome in experiment [1], in experiment [2], in experiment [3], in experiment [4], in experiment [5] and in experiment [6] was inactive. Also, the compound was classed as inactive in [7], in [9] and in experiment [10].

In the case of `CCC/C=C/CO`, the compound was classed as inactive in experiment [1], in [2], in experiment [3], in experiment [4], in experiment [5] and in [6]. Further, the result in [7], in [9] and in experiment [10] was inactive.

For the compound `COc1ccccc1C=O`, the call in experiment [1], in experiment [2], in [3], in experiment [4], in experiment [5] and in [6] was inactive. Besides, the outcome in [9] and in [10] was inactive. The AC50 in experiment [7] was 27.7 µM (active).

For `O=S(=O)(O)CCC(F)(F)C(F)(F)C(F)(F)C(F)(F)C(F)(F)C(F)(F)C(F)(F)C(F)(F)F`, the outcome in experiment [1], in experiment [3], in [4], in [5], in experiment [6] and in [7] was inactive. Further, the compound was called inactive in [9] and in experiment [10]. In addition, the AC50 in experiment [2] is 39.9 µM (active).

As to `C=C(C)CCCC`, the compound was classed as inactive in experiment [1], in [2], in [3], in experiment [4], in [5] and in experiment [6]. Moreover, the call in experiment [7], in [9] and in experiment [10] was inactive.

For `CO[Si](C)(CCC(F)(F)C(F)(F)C(F)(F)C(F)(F)C(F)(F)C(F)(F)F)OC`, the compound was called inactive in [1], in [2], in experiment [3], in experiment [4], in [5] and in experiment [6]. Also, the compound was classed as inactive in [7], in experiment [9] and in [10].

The AC50 is the midpoint of the concentration-response curve, whichever way the signal moves.
